{
  "source": "the emibetuzumab library of Makowski et al. (2022)",
  "parents": {"B1": {"name": "VH:VL chains; a variant is named by its letters at X, in order (parent)", "chain 1": "QVQLVQSGAEVKKPGASVKVSCKASGYTFTDYXMHWVRQAPGQGLEWMGXVNPNXXXTTYNQKFEGRVTMTTDTSTSTAYMELRSLRSDDTAVYYCARXNXLDXWGQGTTVTVSS", "chain 2": "DIQMTQSPSSLSASVGDRVTITCSVSSSVSSIYLHWYQQKPGKAPKLLIYSTSNLASGVPSRFSGSGSGTDFTLTISSLQPEDFATYYCQVYSGYPLTFGGGTKVEIK"}},
  "note": "Some of the results follow. No count for the full screen is at hand.",
  "data": [
    {"variants_of": "B1", "test": "yeast display scFab, FACS + sequencing", "conditions": "with MET", "how_it_was_run": "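For FACS, yeast displaying a heavy-chain CDR mutant scFab library were labelled with 1 nM HGFR-Fc and anti-Myc (PBSB, 1% milk, 3 h, room temperature), and the top 50% antigen-positive cells were gated. Input and round-3 sorted populations were deep sequenced in two replicates. The binding call was positive for sequences occurring in both antigen-positive samples and negative for sequences occurring only in input.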", "values": [
      {"variant": "DEAKAAVD", "antigen binding call": "no binding"},
      {"variant": "SETGGDWV", "antigen binding call": "no binding"},
      {"variant": "VTGKGDGV", "antigen binding call": "no binding"},
      {"variant": "VRGKGSGV", "antigen binding call": "binds"},
      {"variant": "SRGKGSGV", "antigen binding call": "binds"},
      {"variant": "VRGKGSGF", "antigen binding call": "binds"},
      {"variant": "VTGTGSGF", "antigen binding call": "no binding"},
      {"variant": "YRGESSGF", "antigen binding call": "binds"},
      {"variant": "SREAASGV", "antigen binding call": "no binding"},
      {"variant": "VRGKGDWV", "antigen binding call": "no binding"},
      {"variant": "ARGKGSGD", "antigen binding call": "no binding"},
      {"variant": "STGKGSGV", "antigen binding call": "no binding"},
      {"variant": "VTGTGSLV", "antigen binding call": "no binding"},
      {"variant": "DEGGTDAA", "antigen binding call": "no binding"},
      {"variant": "AAEKDDLA", "antigen binding call": "no binding"},
      {"variant": "YTGTGAVF", "antigen binding call": "no binding"},
      {"variant": "YRGKSSGF", "antigen binding call": "binds"},
      {"variant": "FRGKGSGF", "antigen binding call": "binds"},
      {"variant": "YRGKGAVF", "antigen binding call": "binds"},
      {"variant": "DRAGDDVF", "antigen binding call": "no binding"},
      {"variant": "YRAKSAVF", "antigen binding call": "binds"},
      {"variant": "YRKRSVVF chain 1 S115F", "antigen binding call": "no binding"},
      {"variant": "YRGKGSGF", "antigen binding call": "binds"},
      {"variant": "YRGKGDGS", "antigen binding call": "no binding"},
      {"variant": "YRGKGSGS", "antigen binding call": "binds"},
      {"variant": "DARGGDGS", "antigen binding call": "no binding"},
      {"variant": "FATGSDGA", "antigen binding call": "no binding"},
      {"variant": "DRAGDDAV", "antigen binding call": "no binding"},
      {"variant": "DRGGDDAA", "antigen binding call": "no binding"},
      {"variant": "FRETDFGA", "antigen binding call": "no binding"},
      {"variant": "DRAGDDGA", "antigen binding call": "no binding"},
      {"variant": "FRTGDDAV", "antigen binding call": "binds"},
      {"variant": "FRTGDAGA", "antigen binding call": "binds"},
      {"variant": "FRTGDDGA", "antigen binding call": "binds"},
      {"variant": "ARAGDDAV", "antigen binding call": "no binding"},
      {"variant": "DRTGDDVA", "antigen binding call": "no binding"},
      {"variant": "FRTGDDAA", "antigen binding call": "binds"},
      {"variant": "DREEGDWV", "antigen binding call": "no binding"},
      {"variant": "STAEDFVV", "antigen binding call": "no binding"},
      {"variant": "YRKRTFGA", "antigen binding call": "no binding"},
      {"variant": "YGAGDFGA", "antigen binding call": "no binding"},
      {"variant": "YRRGSFGA", "antigen binding call": "binds"},
      {"variant": "YAGKGFGA", "antigen binding call": "no binding"},
      {"variant": "YAGRGFGA", "antigen binding call": "no binding"},
      {"variant": "VRRGSFGA", "antigen binding call": "no binding"},
      {"variant": "YRRGGFGA", "antigen binding call": "binds"},
      {"variant": "YARTGFGA", "antigen binding call": "binds"},
      {"variant": "YKAGGALD", "antigen binding call": "binds"},
      {"variant": "SKAGGALD", "antigen binding call": "binds"},
      {"variant": "YKAKGALD", "antigen binding call": "binds"},
      {"variant": "SKKEDSAD", "antigen binding call": "no binding"},
      {"variant": "SEARSALD", "antigen binding call": "no binding"},
      {"variant": "SKAGGDVD", "antigen binding call": "no binding"},
      {"variant": "VKAGGDSD", "antigen binding call": "no binding"},
      {"variant": "SKAGGSAD", "antigen binding call": "binds"},
      {"variant": "VATGDDVY", "antigen binding call": "no binding"},
      {"variant": "VRAGAFSV", "antigen binding call": "no binding"},
      {"variant": "DTGTGDVF", "antigen binding call": "no binding"},
      {"variant": "VEEEGDVY", "antigen binding call": "no binding"},
      {"variant": "AKTRDDVA", "antigen binding call": "no binding"},
      {"variant": "YRTGAAGV", "antigen binding call": "binds"},
      {"variant": "YRTRSAGV", "antigen binding call": "binds"},
      {"variant": "YRTRGAGV", "antigen binding call": "binds"},
      {"variant": "DRGGDAVV", "antigen binding call": "no binding"},
      {"variant": "YGTRSYGV", "antigen binding call": "no binding"},
      {"variant": "YTTRGDGV", "antigen binding call": "no binding"},
      {"variant": "YRTRSAVV", "antigen binding call": "binds"},
      {"variant": "DTGTGSGA", "antigen binding call": "no binding"},
      {"variant": "VEGTGAGD", "antigen binding call": "no binding"},
      {"variant": "DAGKGAVV", "antigen binding call": "no binding"},
      {"variant": "DGGKNAVV", "antigen binding call": "no binding"},
      {"variant": "YAGKNAVV", "antigen binding call": "binds"},
      {"variant": "YRKGGAVV", "antigen binding call": "binds"},
      {"variant": "YTGTSAVV", "antigen binding call": "no binding"},
      {"variant": "YRKGAAVV", "antigen binding call": "binds"},
      {"variant": "YTKRSAVV", "antigen binding call": "no binding"},
      {"variant": "YRARSSVV", "antigen binding call": "binds"},
      {"variant": "YRARSAVV", "antigen binding call": "binds"},
      {"variant": "SEARSAVV", "antigen binding call": "no binding"},
      {"variant": "VTTKSDGY", "antigen binding call": "no binding"},
      {"variant": "YATGDDGV", "antigen binding call": "no binding"},
      {"variant": "SEGGTDVV", "antigen binding call": "no binding"},
      {"variant": "VTGGDSGD", "antigen binding call": "no binding"},
      {"variant": "VRTEDSLV", "antigen binding call": "no binding"},
      {"variant": "VAGGDALD", "antigen binding call": "no binding"},
      {"variant": "VRTAASGD", "antigen binding call": "no binding"},
      {"variant": "VRTEDSGD", "antigen binding call": "binds"},
      {"variant": "VRTEDDLV", "antigen binding call": "no binding"},
      {"variant": "VRTEDALD", "antigen binding call": "binds"},
      {"variant": "VRTEDALV", "antigen binding call": "binds"},
      {"variant": "VTTEASLD", "antigen binding call": "no binding"},
      {"variant": "VRTEDSLD", "antigen binding call": "binds"},
      {"variant": "VRTEDDVD", "antigen binding call": "no binding"},
      {"variant": "DGGGNDLA chain 1 R87K", "antigen binding call": "no binding"},
      {"variant": "VAGTGFWV", "antigen binding call": "no binding"},
      {"variant": "AGETGFSA", "antigen binding call": "no binding"},
      {"variant": "VRTRSSLD", "antigen binding call": "binds"},
      {"variant": "YRARGALS", "antigen binding call": "binds"},
      {"variant": "YKARGALS", "antigen binding call": "binds"},
      {"variant": "YRAGGALS", "antigen binding call": "binds"},
      {"variant": "YRAKGALS", "antigen binding call": "binds"},
      {"variant": "DAARGDAV", "antigen binding call": "no binding"},
      {"variant": "VEKKDYSA", "antigen binding call": "no binding"},
      {"variant": "DEGGTAVA", "antigen binding call": "no binding"},
      {"variant": "DAGGAAVS", "antigen binding call": "no binding"},
      {"variant": "YRAKGALF", "antigen binding call": "binds"},
      {"variant": "YRAKGAGS", "antigen binding call": "binds"},
      {"variant": "FTTRSALS", "antigen binding call": "no binding"},
      {"variant": "YRAAGAGS", "antigen binding call": "binds"},
      {"variant": "FRAGGALS", "antigen binding call": "binds"},
      {"variant": "DAGKGALF", "antigen binding call": "no binding"},
      {"variant": "YTGEADAS", "antigen binding call": "no binding"},
      {"variant": "SAERSAAF", "antigen binding call": "no binding"},
      {"variant": "DAGGASSA", "antigen binding call": "no binding"},
      {"variant": "SEEEGSGV", "antigen binding call": "no binding"},
      {"variant": "YRERGALS", "antigen binding call": "binds"},
      {"variant": "YEGGGDLV", "antigen binding call": "no binding"},
      {"variant": "YRGGDDLV", "antigen binding call": "no binding"},
      {"variant": "YRGGDYSV", "antigen binding call": "no binding"},
      {"variant": "YRGGGYLV", "antigen binding call": "binds"},
      {"variant": "YRGGDYLV", "antigen binding call": "binds"},
      {"variant": "YTTGGYLV", "antigen binding call": "no binding"},
      {"variant": "DETEGDVF", "antigen binding call": "no binding"},
      {"variant": "VKGEGDVY", "antigen binding call": "no binding"},
      {"variant": "VEERDDWF", "antigen binding call": "no binding"},
      {"variant": "SEARSSLA", "antigen binding call": "no binding"},
      {"variant": "SETGAALD", "antigen binding call": "no binding"},
      {"variant": "SEARSALA", "antigen binding call": "binds"},
      {"variant": "SRGGGALD", "antigen binding call": "binds"},
      {"variant": "SRGKGALD", "antigen binding call": "binds"},
      {"variant": "SRGGAAWA", "antigen binding call": "no binding"},
      {"variant": "SAGGGAGD", "antigen binding call": "no binding"},
      {"variant": "SRGGDDVA", "antigen binding call": "no binding"},
      {"variant": "SEARSDLA", "antigen binding call": "no binding"},
      {"variant": "SRGKGDAD", "antigen binding call": "no binding"},
      {"variant": "SRGGSALA", "antigen binding call": "binds"}
    ]}
  ]
}
